Data: PubChem BioAssay AID1159580 (chemical genetic matrix, 2015)
Hit rate of the full screen: of about 5,500 compounds, about 2,000 (36%) were called active. Not shown: some 18% with an inconclusive outcome. No stated cut-off is given here; in the data, active means normalized growth mostly below about 0.91 (no sharp cut-off); inconclusive means no clear call, values can overlap the other calls; inactive means mostly above about 0.92. Some of the results follow.

Assay: chemical genetic growth profiling, strain panel (AID 1159580);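 further: tested at 20 µM; growth read once vehicle control cultures reached saturation at 30 °C; 1 = growth at the plate median or of vehicle wells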
Details: S. cerevisiae deletion strains, growth OD

Measured: normalized growth

C[C@@H]1O[C@H](C[N+](C)(C)C)C[C@H]1O
inactive: locus YAL013W, strain DEP1, stronger effect = lower value 1.01 | locus YAL040C, strain CLN3, stronger effect = lower value 1 | locus YCL061C, strain MRC1 (second series), stronger effect = lower value 1.01 | locus YDR363W, strain ESC2, stronger effect = lower value 0.993 | locus YER002W, strain NOP16, stronger effect = lower value 1.02 | locus YMR263W, strain SAP30, stronger effect = lower value 1.01 | locus YNL128W, strain TEP1, stronger effect = lower value 1 | locus YNL153C, strain GIM3, stronger effect = lower value 1.02 | locus YNL175C, strain NOP13, stronger effect = lower value 1.01 | locus YNL197C, strain WHI3, stronger effect = lower value 1.01 | locus YNL224C, strain SQS1, stronger effect = lower value 1.01 | locus YOR083W, strain WHI5 (second series), stronger effect = lower value 1.01 | locus YPL241C, strain CIN2, stronger effect = lower value 1.01

CC(C)CCCC1(C)C=Cc2c(O)c3c(c(CCC(C)C)c2O1)OC12C(CC4CC1C(C)(C)OC2(CCC(C)C(=O)O)C4O)C3=O (stereo not drawn)
active: locus YDR137W, strain rgp1, stronger effect = lower value 0.815
inactive: locus YAL021C, strain ccr4, stronger effect = lower value 1 | locus YAL026C, strain drs2, stronger effect = lower value 0.991 | locus YAL030W, strain snc1, stronger effect = lower value 1 | locus YBL061C, strain skt5, stronger effect = lower value 0.996 | locus YBR009C, strain hhf1, stronger effect = lower value 0.992 | locus YBR023C, strain chs3, stronger effect = lower value 0.998 | locus YBR171W, strain sec66, stronger effect = lower value 0.991 | locus YBR231C, strain swc5, stronger effect = lower value 0.997 | locus YBR279W, strain paf1, stronger effect = lower value 0.994 | locus YCL011C, strain gbp2, stronger effect = lower value 0.994 | locus YCL016C, strain dcc1, stronger effect = lower value 0.989 | locus YCL061C, strain MRC1, stronger effect = lower value 0.986 | locus YCL069W, strain vba3, stronger effect = lower value 0.998 | locus YCR088W, strain abp1, stronger effect = lower value 0.997 | locus YDL005C, strain med2, stronger effect = lower value 0.985 | locus YDL040C, strain nat1, stronger effect = lower value 0.995 | locus YDR001C, strain nth1, stronger effect = lower value 0.998 | locus YDR069C, strain doa4, stronger effect = lower value 0.988 | locus YDR159W, strain sac3, stronger effect = lower value 0.991 | locus YDR195W, strain ref2 1.01 | locus YDR297W, strain sur2, stronger effect = lower value 0.998 | locus YDR334W, strain swr1, stronger effect = lower value 0.975 | locus YDR335W, strain msn5, stronger effect = lower value 0.995 | locus YDR392W, strain spt3, stronger effect = lower value 0.925 | locus YEL003W, strain gim4, stronger effect = lower value 0.982 | locus YEL037C, strain rad23, stronger effect = lower value 1.03 | locus YEL061C, strain CIN8 (second series), stronger effect = lower value 0.996 | locus YER015W, strain faa2, stronger effect = lower value 1 | locus YER016W, strain bim1, stronger effect = lower value 0.99 | locus YER111C, strain swi4, stronger effect = lower value 1.02 | locus YER155C, strain BEM2 (second series), stronger effect = lower value 1.01 | locus YFR010W, strain ubp6, stronger effect = lower value 0.986 | locus YGL167C, strain pmr1, stronger effect = lower value 0.988 | locus YGL173C, strain kem1, stronger effect = lower value 0.991 | locus YGL227W, strain vid30, stronger effect = lower value 1.01 | locus YGL240W, strain doc1, stronger effect = lower value 0.979 | locus YGL253W, strain hxk2, stronger effect = lower value 1 | locus YHR013C, strain ard1, stronger effect = lower value 1.02 | locus YHR027C, strain rpn1, stronger effect = lower value 1 | locus YHR030C, strain SLT2, stronger effect = lower value 0.966 | locus YHR079C, strain IRE1, stronger effect = lower value 0.971 | locus YHR142W, strain chs7, stronger effect = lower value 1.01 | locus YJL092W, strain hpr5, stronger effect = lower value 0.988 | locus YJL095W, strain BCK1 (second series), stronger effect = lower value 1 | locus YJL095W, strain BCK1, stronger effect = lower value 0.987 | locus YJL115W, strain asf1, stronger effect = lower value 0.996 | locus YJL129C, strain trk1, stronger effect = lower value 0.958 | locus YJL154C, strain vps35, stronger effect = lower value 0.994 | locus YJL164C, strain tpk1, stronger effect = lower value 0.982 | locus YJL166W, strain qcr8, stronger effect = lower value 0.996 | locus YJL187C, strain SWE1, stronger effect = lower value 0.997 | locus YJR066W, strain TOR1, stronger effect = lower value 0.919 | locus YKL160W, strain elf1, stronger effect = lower value 1 | locus YKR026C, strain gcn3, stronger effect = lower value 1 | locus YKR091W, strain srl3, stronger effect = lower value 0.998 | locus YLL001W, strain dnm1, stronger effect = lower value 1 | locus YLL026W, stronger effect = lower value 0.997 | locus YLL041C, strain sdh2, stronger effect = lower value 0.995 | locus YLR027C, strain aat2, stronger effect = lower value 0.999 | locus YLR113W, strain HOG1, stronger effect = lower value 0.941 | locus YLR221C, strain rsa3, stronger effect = lower value 0.989 | locus YLR258W, strain gsy2, stronger effect = lower value 0.998 | locus YLR262C, strain YPT6 (second series), stronger effect = lower value 0.919 | locus YLR320W, strain mms22, stronger effect = lower value 0.99 | locus YLR342W, strain FKS1, stronger effect = lower value 1 | locus YLR357W, strain rsc2, stronger effect = lower value 1.04 | locus YLR370C, strain arc18, stronger effect = lower value 0.999 | locus YLR384C, strain iki3, stronger effect = lower value 0.992 | locus YML120C, strain ndi1, stronger effect = lower value 0.997 | locus YMR058W, strain fet3, stronger effect = lower value 0.986 | locus YMR125W, strain sto1, stronger effect = lower value 0.991 | locus YMR129W, stronger effect = lower value 0.993 | locus YMR205C, strain PFK2, stronger effect = lower value 0.955 | locus YMR231W, strain pep5, stronger effect = lower value 0.986 | locus YNL071W, strain lat1, stronger effect = lower value 0.969 | locus YNL183C, strain NPR1, stronger effect = lower value 0.92 | locus YNL209W, strain ssb2, stronger effect = lower value 0.99 | locus YNL248C, strain rpa49, stronger effect = lower value 1.01 | locus YNL322C, strain KRE1 (second series), stronger effect = lower value 1.01 | locus YNR049C, strain mso1, stronger effect = lower value 1.01 | locus YOR001W, strain rrp6, stronger effect = lower value 0.983 | locus YOR070C, strain gyp1, stronger effect = lower value 0.995 | locus YOR080W, strain dia2, stronger effect = lower value 1 | locus YOR083W, strain WHI5, stronger effect = lower value 0.99 | locus YOR106W, strain vam3, stronger effect = lower value 0.996 | locus YOR231W, strain MKK1, stronger effect = lower value 0.964 | locus YOR265W, strain rbl2, stronger effect = lower value 1 | locus YOR270C, strain vph1, stronger effect = lower value 0.955 | locus YOR290C, strain snf2, stronger effect = lower value 0.995 | locus YPL051W, strain arl3, stronger effect = lower value 0.98 | locus YPL078C, strain atp4, stronger effect = lower value 1 | locus YPL106C, strain sse1, stronger effect = lower value 1 | locus YPL240C, strain hsp82, stronger effect = lower value 1.01 | locus YPL256C, strain CLN2, stronger effect = lower value 0.985
